Consider 40 molecules from PubChem BioAssay (NCATS).

Records with an inconclusive call do not appear. Entries that show only a call come without a potency. Activity calls are given as the source filed them. Calls follow the shape of the dose curve; as a rule, active = well fitted cell-killing curve with a large enough effect; inconclusive = small, poorly fitted or top-dose-only effect, or effect the other way; inactive = no such curve, though single readings can be large or run the other way.
Potency is read from the fitted curve at half-maximal effect.

A short description of this assay: Viability qHTS for spleen associated tyrosine kinase inhibitor (SYKi) naive MV4-11 cells (AID 1963823). Also: nearly all actives have a fitted effect of over 40% in size. As to conditions: MV4-11 AML viability, CellTiter-Glo luminescence, 72 h; series mostly up to 45 µM. The source says:
Department of Medicine, Hematology/Oncology
University Hospital Frankfurt, Germany.
Trials have shown promising clinical activity of the selective SYK inhibitor entospletinib in patients with high expressing HOXA9/MEIS1 acute leukemias. As the development of resistance mechanisms is a common problem in the use of targeted drugs, we performed a chemical library screen to identify drug sensitivities in SYK inhibitor resistant AML cells. […] Glucocorticoids are potent immunosuppressants which work in part by inhibiting the transcription of cytokine genes.
Described herein is a viability screen to look for activity in the SYK inhibitor naive cell line against four NCATS compound libraries (MIPE 5.0, NPC, NPACT, and Kinase) totaling 11372 compounds. Active hits were reacquired for confirmation and further secondary assay testing.
SEQUENCE No. (e.g., 1, 2, 3, etc.); […] (e.g., Cells, Incubation, Reagent, etc.); VALUE; DESCRIPTION.
1; Media; 2uL; white, solid-bottom Corning assay plate.
2; Compounds; 23nL; Echo acoustic dispenser.
3; Cell; 5uL; 500 cells per well.
4: Incubation; 72hr; 37 C, 5% CO2, 95% humidity.
5; Reagent; 3uL; CellTiter-Glo reagent (Promega).
6; Incubation; 10min; room temperature.
7; Detection; Luminescence; ViewLux plate reader (PerkinElmer).
NOTES (numbers refer to Sequence numbers above
1. Quantitative high-throughput screening (qHTS) of small molecule compounds was conducted on naive SYKi MV4-11 cell line.
2. Twenty-three nanoliter of small molecule compounds were added to each assay plates using the Echo acoustic dispenser (Beckman Coulter).
3. Cells were seeded into the assay plates at a final density of 500 cells in 5uL of media per well using the Multi-drop Combi dispenser.
4. Plates were covered with stainless steel gasketed lids and incubated for 72 hours at standard cell culture conditions.
5. Viability was assessed by adding 3uL of CellTiter-Glo detection reagent (Promega).
6. Plates were covered with gasket lids and incubated for 10 minutes at room temperature.
7. Luminescence was measured on a ViewLux plate reader (PerkinElmer).
(In general: Quantitative high-throughput screening tests each substance at several concentrations.)
Take `CCC(=O)c1cc(-c2ccc(Cl)cc2)n(-c2ccc(S(N)(=O)=O)cc2)c1C`: the Potency was 20600 nM (active). For the molecule `CC1(C)CCC(CN2CCN(c3ccc(C(=O)NS(=O)(=O)c4ccc(NCC5CCOCC5)c([N+](=O)[O-])c4)c(Oc4cnc5[nH]ccc5c4)c3)CC2)=C(c2ccc(Cl)cc2)C1`, the Potency is 105 nM (active). Still for that read-out and setting: the result for `Nc1ncnc2ccccc12` reads “inactive”. Same read-out and setting: the figure for `CCCC(Nc1nc(-c2ccc(NC(=O)NCC)c(OC)c2)ncc1C)c1cccnc1` (stereo not given) is 58 nM (active); for `Cn1ccc2cc3c(cc21)CCN3C(=O)Nc1cccnc1` it is “inactive”; for `C=C1CCC[C@]2(C)CC[C@@H](C(=C)C(=O)O)[C@H](O)[C@@H]12` it is “inactive”.

Take `CC(CCC1(O)OC2CC3C4CC=C5CC(O[C@@H]6O[C@H](CO)[C@@H](O[C@@H]7O[C@@H](C)[C@H](O)[C@@H](O)[C@H]7O)[C@H](O)[C@H]6O[C@@H]6O[C@@H](C)[C@H](O)[C@@H](O)[C@H]6O)CCC5(C)C4CCC3(C)C2C1C)CO[C@@H]1O[C@H](CO)[C@@H](O)[C@H](O)[C@H]1O` (stereo not given in full): the Potency is 3480 nM (active). On the same count and under the same terms, the result for `c1cc(-c2cnn3cc(-c4ccc(OCCN5CCCCC5)cc4)cnc23)ccn1` reads 20.6 nM (active). The same measure, in the same setting: the entry for `CC(=O)OC[C@H]1O[C@@H](n2ncc(=O)[nH]c2=O)[C@H](OC(C)=O)[C@@H]1OC(C)=O` is “inactive”; for `C=C1CC[C@H]2[C@@](C)(CCC[C@@]2(C)C(=O)O)[C@@H]1CCC(C)CCO` (stereo not given in full) it is “inactive”. Turning to `C[C@@H]1O[C@@H](O[C@H]2[C@H](O)[C@@H](O[C@@H]3O[C@H](CO)[C@@H](O)[C@H](O[C@@H]4O[C@H](CO)[C@@H](O)[C@H](O)[C@H]4O)[C@H]3O)[C@H](O[C@H]3CC[C@@]4(C)C(=CC[C@@H]5C4CC[C@@]4(C)C5C[C@@H]5OC6(CC[C@@](C)(CO[C@@H]7O[C@H](CO)[C@@H](O)[C@H](O)[C@H]7O)O6)[C@@H](C)[C@@H]54)C3)O[C@@H]2CO)[C@H](O)[C@H](O)[C@H]1OC1OC(CO)C(O)C(O)C1O` (stereo not given in full), the viability (% of control) was 77.4% [at 9.25 µM] (inactive). For the molecule `O=C(O)CC(CCc1ccccc1)OC1OC(CO)C(O)C(O)C1O` (stereo not given), the Potency entry was “inactive”.

For the molecule `O=C(O)c1cc(=O)c2ccccc2o1`, the Potency entry was “inactive”. Still for that read-out and setting: the figure for `COc1ccc(N2C(=O)N(c3c(C)cccc3Cl)Cc3cnc(Nc4ccc(C5CCN(C)CC5)cc4OC)nc32)nc1` is 934 nM (active); for `O=C(O)c1cc(-c2ccccc2)nc2ccccc12` it is “inactive”; for `CN(C)CC[C@@H](c1ccc(Br)cc1)c1ccccn1` it is “inactive”. Same read-out and setting: the entry for `CC1(C)CC[C@]2(C(=O)O)CC[C@]3(C)C(=CCC4[C@@]5(C)C[C@H](O)[C@H](O[C@@H]6O[C@H](CO)[C@@H](O)[C@H](O)[C@H]6O)[C@@](C)(CO)C5[C@H](O)C[C@]43C)[C@@H]2C1` (stereo not given in full) is “inactive”. In the case of `CC1(C)CC[C@]2(C(=O)O[C@@H]3O[C@H](CO)[C@@H](O)[C@H](O)[C@H]3O)CC[C@]3(C)C(=CCC4[C@@]5(C)CC[C@H](O[C@@H]6O[C@H](C(=O)O)[C@@H](O)[C@H](O)[C@H]6O)C(C)(C)C5CC[C@]43C)C2C1` (stereo not given in full), the viability (% of control) is 91.3% [at 9.25 µM] (inactive). For `Cc1ccc(C(=O)OCc2ccc([C@@H](CN)C(=O)Nc3ccc4cnccc4c3)cc2)c(C)c1`, the Potency was 1150 nM (active).

In the case of `CN(C)c1nc2c(Br)c(Br)c(Br)c(Br)c2[nH]1`, the Potency was 11600 nM (active). As to `CC(C)c1c(NC(=O)Nc2ccc(Cl)cc2)c(=O)n(-c2ccccc2)n1C`, the Potency entry was “inactive”. Consider `CNc1ccc([N+](=O)[O-])c(Nc2ccc3[nH]ncc3c2)n1`, for which the Potency was 2590 nM (active). On the same count and under the same terms, the figure for `Cc1cccc(Nc2nc(-c3ccncc3)cs2)c1` is 8200 nM (active). Turning to `COc1ccnc(CS(=O)c2nc3ccc(OC(F)F)cc3[nH]2)c1OC` (stereo not given), the Potency entry was “inactive”. `CNCC[C@H](Oc1cccc2ccccc12)c1cccs1`: the Potency was 18800 nM (active).

Consider `CC(C)(C)C(O)/C=C/c1ccc2c(c1)OCO2` (stereo not given), for which the Potency entry was “inactive”. With `OC/C=C/c1ccc(O[C@@H]2O[C@H](CO)[C@@H](O)[C@H](O)[C@H]2O)cc1`, the Potency entry is “inactive”. On the same count and under the same terms, the result for `Cn1cnc2c1c(=O)[nH]c(=O)n2C` reads “inactive”; that for `C[C@@H]1O[C@@H](OC[C@H]2O[C@@H](OCCc3ccccc3)[C@H](O)[C@@H](O)[C@@H]2O)[C@H](O)[C@H](O)[C@H]1O`, “inactive”. In the case of `O=C(O)[C@@H]1C[C@H]2C[C@@H](CCc3nn[nH]n3)CC[C@H]2CN1`, the Potency result was “inactive”. As to `CCCCCCc1cccc(NC(=O)[C@H](N)CCP(=O)(O)O)c1`, the viability (% of control) was 90.5% [at 9.25 µM] (inactive). As for `CC(C)n1nc(-c2ccc(NC(=O)Nc3cccc(C(F)(F)F)c3)cc2)c2c(N)ncnc21`, the Potency entry was “inactive”. For `N[C@H]1C(O)O[C@H](CO)[C@@H](O)[C@@H]1O` (stereo not given in full), the Potency result is “inactive”.

On to `CNCc1ccc(-c2cc(-c3nc(-c4ccc(S(=O)(=O)C(C)C)cc4)cnc3N)on2)cc1`, for which the Potency is 259 nM (active). As to `NS(=O)(=O)c1cc2c(cc1C(F)(F)F)NC(Cc1ccccc1)NS2(=O)=O` (stereo not given), the Potency entry was “inactive”.

As to `CC/C=C(\C(=O)N[C@@H]1C(=O)N2C(C(=O)OCOC(=O)C(C)(C)C)=C(COC(N)=O)CS[C@H]12)c1csc(N)n1`, the Potency entry was “inactive”.

Regarding `COc1cc(/C=C/C(=O)OC[C@H]2O[C@@](CO)(O[C@H]3O[C@H](CO)[C@@H](O)[C@H](O)[C@H]3O)[C@@H](OC(=O)/C=C/c3ccc(O)c(OC)c3)[C@@H]2O)ccc1O`, the Potency entry was “inactive”. `COc1cc(C2Oc3c(OC)cc(CCCO)cc3C2CO)ccc1O[C@H]1O[C@H](C)[C@@H](O)[C@H](O)[C@@H]1O` (stereo not given in full): the Potency result was “inactive”.

With `CC(=O)c1ccc2c(c1)c1cc(C(C)=O)ccc1n2CCNC(C)C`, the Potency is 372 nM (active). On to `CC(=O)NC(CS)C(=O)O` (stereo not given), for which the Potency entry was “inactive”.
